# According to the supplement of paper PMC10849652:
# Of roughly 8,800 targets only a part is listed; those with a hit were picked by preference. About 0.5% of all pairs of compound and target were hits.
# Compound: C1=CC=C(C=C1)[C@H](COC2=CC3=C(C=C2)NC(=O)N3)NC(=O)C4=CC=CN(C4=O)CC5=CC(=C(C=C5)F)F
# Experiment: log2 fold change, soluble protein after heating vs DMSO (PISA); higher = thermal stabilisation; K562 lysate, 10 uM; active = over 0.2 and 3.5 SD of the protein, either way, in both replicates (recomputed)
# Outline: (§1)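 Dounce homogenisation of K562 pellets in PBS pH 7.4 with 1 mM MgCl2 produced a crude extract, used at 1 mg/mL protein. Exposure to 10 μM compound lasted 30 min, and aliquots were then heated for 3 min across 48°C-58°C, pooled and brought to 0.5% NP-40 at 4°C. The supernatant after 21,000xg for 90 min was quantified by TMTpro 16plex LC-MS/MS with channel sums equalised. Duplicate values are given as log-two fold change in thermal stability relative to solvent controls.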
# UniProt Q9BRN9, sequence (Q9BRN9 whole entry, looked up): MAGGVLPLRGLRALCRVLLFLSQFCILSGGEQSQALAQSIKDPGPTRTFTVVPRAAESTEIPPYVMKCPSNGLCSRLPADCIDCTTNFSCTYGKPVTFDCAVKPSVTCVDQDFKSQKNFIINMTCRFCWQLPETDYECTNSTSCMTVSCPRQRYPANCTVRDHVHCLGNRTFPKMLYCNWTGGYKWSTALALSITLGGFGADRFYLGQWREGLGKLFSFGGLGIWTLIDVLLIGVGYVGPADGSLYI
# UniProt Q9NRX6, sequence (Q9NRX6 whole entry, looked up): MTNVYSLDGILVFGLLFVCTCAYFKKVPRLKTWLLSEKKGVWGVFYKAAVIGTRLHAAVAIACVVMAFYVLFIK
# UniProt P62328, sequence (P62328 whole entry, looked up): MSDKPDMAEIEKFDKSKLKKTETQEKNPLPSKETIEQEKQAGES
# UniProt Q6N022, sequence (Q6N022 whole entry, looked up): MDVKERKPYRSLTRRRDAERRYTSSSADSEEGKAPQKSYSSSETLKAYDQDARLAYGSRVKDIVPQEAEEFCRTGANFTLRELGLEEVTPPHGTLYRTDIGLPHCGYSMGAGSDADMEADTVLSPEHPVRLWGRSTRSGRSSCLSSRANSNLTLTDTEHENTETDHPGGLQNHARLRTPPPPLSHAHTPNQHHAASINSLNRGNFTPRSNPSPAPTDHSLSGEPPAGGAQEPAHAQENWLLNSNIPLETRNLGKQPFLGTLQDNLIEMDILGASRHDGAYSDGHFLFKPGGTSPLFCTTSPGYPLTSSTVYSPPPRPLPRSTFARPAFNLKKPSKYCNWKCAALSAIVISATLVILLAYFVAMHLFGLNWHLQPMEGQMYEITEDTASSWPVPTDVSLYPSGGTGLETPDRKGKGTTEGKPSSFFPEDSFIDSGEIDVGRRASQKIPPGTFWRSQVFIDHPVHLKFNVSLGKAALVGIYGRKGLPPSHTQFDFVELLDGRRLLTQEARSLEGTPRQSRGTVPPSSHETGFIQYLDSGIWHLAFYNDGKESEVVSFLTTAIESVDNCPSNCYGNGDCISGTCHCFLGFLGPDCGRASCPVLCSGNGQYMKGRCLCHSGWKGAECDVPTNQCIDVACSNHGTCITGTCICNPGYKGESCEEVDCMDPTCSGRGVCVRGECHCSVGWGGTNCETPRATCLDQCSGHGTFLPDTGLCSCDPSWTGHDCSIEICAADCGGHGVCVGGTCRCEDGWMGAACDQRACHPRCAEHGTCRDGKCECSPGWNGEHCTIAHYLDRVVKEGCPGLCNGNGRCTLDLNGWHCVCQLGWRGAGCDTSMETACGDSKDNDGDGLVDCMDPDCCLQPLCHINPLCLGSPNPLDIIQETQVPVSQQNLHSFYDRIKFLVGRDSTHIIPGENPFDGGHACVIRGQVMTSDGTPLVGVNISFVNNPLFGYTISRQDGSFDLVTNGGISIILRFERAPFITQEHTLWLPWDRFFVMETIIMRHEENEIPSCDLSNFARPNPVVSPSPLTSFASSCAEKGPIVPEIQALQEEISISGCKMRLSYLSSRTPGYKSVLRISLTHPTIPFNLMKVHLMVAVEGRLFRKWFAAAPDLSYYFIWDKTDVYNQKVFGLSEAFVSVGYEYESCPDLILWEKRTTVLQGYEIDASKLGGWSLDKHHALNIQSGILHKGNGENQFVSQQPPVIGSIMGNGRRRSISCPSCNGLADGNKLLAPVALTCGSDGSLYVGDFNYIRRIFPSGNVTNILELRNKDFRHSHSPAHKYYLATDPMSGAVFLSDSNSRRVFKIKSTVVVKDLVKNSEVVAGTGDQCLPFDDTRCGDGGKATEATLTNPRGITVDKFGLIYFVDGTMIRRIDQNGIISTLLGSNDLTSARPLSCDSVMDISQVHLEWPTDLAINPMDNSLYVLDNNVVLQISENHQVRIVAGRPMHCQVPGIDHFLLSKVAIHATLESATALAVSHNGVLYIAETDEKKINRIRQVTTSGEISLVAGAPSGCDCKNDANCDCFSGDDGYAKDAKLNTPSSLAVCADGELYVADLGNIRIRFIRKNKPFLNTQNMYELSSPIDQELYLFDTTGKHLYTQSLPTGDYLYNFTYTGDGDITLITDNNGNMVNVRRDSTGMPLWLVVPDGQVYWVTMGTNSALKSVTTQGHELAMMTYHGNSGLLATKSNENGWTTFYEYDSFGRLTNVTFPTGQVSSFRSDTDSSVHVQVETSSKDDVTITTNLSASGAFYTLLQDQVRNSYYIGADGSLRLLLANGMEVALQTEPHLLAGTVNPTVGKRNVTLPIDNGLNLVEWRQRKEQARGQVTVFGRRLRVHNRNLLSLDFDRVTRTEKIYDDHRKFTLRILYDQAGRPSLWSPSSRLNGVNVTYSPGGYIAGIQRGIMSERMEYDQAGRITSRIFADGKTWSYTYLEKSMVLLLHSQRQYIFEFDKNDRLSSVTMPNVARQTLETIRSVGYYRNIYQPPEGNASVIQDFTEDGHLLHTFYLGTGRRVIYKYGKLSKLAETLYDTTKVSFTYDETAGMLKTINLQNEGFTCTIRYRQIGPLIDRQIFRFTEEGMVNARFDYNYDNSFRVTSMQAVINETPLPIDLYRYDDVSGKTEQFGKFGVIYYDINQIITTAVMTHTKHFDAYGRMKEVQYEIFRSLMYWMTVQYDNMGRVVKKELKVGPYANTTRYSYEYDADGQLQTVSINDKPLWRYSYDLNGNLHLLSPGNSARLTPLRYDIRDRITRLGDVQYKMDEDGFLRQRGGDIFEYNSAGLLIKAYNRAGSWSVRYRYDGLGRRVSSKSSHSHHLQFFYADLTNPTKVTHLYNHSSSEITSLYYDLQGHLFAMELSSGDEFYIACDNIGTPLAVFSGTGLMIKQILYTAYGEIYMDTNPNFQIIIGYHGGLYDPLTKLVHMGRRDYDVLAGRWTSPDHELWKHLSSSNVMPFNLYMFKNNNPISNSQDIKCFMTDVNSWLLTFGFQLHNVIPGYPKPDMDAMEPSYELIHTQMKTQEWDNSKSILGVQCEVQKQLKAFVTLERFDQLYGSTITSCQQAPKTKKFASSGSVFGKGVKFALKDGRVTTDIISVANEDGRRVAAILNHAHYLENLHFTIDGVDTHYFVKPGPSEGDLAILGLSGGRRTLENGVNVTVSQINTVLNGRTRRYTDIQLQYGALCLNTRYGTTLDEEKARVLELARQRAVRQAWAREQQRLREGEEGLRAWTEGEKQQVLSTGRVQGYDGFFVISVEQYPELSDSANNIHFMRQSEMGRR
# UniProt O43399, sequence (O43399 whole entry, looked up): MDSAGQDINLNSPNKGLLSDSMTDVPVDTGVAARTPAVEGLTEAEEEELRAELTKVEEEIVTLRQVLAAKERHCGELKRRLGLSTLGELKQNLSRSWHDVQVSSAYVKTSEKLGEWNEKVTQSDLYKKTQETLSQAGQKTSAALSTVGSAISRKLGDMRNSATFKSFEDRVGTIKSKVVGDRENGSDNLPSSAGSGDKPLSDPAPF
# UniProt P04350, sequence (P04350 whole entry, looked up): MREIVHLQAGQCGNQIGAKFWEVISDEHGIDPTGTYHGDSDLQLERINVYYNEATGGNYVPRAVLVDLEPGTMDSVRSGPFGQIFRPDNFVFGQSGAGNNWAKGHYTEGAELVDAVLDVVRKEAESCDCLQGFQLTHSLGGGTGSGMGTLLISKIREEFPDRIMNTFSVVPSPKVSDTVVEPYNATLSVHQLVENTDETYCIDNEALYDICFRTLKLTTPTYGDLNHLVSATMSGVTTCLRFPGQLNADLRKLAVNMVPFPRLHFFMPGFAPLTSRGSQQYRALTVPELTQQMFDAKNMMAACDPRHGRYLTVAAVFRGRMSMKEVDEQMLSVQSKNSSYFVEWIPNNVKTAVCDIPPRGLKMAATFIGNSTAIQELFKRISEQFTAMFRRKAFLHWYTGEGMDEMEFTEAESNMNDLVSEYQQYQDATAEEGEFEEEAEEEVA
# UniProt P21580, sequence (P21580 whole entry, looked up): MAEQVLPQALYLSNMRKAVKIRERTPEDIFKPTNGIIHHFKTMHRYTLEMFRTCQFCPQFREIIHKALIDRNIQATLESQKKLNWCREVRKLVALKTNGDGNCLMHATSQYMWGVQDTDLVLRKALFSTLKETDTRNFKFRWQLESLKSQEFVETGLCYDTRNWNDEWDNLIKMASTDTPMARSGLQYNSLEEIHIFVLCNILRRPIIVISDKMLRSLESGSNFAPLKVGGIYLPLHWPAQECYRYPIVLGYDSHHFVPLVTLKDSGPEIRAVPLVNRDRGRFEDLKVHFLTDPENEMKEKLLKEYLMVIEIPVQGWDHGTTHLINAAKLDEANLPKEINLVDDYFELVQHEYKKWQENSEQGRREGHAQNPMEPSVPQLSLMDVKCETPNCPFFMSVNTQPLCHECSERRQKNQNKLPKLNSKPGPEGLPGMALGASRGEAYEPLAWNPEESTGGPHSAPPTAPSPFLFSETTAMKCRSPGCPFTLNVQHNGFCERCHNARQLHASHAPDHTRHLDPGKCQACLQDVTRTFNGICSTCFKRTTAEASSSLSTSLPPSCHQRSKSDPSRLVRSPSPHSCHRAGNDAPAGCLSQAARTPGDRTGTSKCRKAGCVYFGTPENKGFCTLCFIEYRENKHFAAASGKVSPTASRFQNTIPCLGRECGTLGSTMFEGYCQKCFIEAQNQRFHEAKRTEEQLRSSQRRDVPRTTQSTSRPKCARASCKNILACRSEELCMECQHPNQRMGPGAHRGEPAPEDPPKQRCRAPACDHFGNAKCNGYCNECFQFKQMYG
# UniProt Q53S58, sequence (Q53S58 whole entry, looked up): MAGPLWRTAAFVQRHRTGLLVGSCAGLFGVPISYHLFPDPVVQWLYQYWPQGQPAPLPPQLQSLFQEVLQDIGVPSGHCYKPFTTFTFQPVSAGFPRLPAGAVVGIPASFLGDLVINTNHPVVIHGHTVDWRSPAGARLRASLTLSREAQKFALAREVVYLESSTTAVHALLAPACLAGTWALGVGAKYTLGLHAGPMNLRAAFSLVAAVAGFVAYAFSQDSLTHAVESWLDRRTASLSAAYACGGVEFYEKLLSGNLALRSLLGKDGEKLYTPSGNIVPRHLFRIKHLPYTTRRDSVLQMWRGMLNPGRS
row,Target,log2 fold change
1,TENM4 (UniProt Q6N022),-0.057 (inactive)
2,TMEM161B (UniProt Q8NDZ6),-0.07 (inactive)
3,TMEM177 (UniProt Q53S58),0.002 (inactive)
4,TASP1 (UniProt Q9H6P5),0.027 (inactive)
5,TLE3 isoform 5 (UniProt Q04726),-0.061 (inactive)
6,TFPT (UniProt P0C1Z6),-0.176 (inactive)
7,TMEM167B (UniProt Q9NRX6),0.021 (inactive)
8,TPD52L2 isoform 3 (UniProt O43399),-0.058 (inactive)
9,TUBB4A (UniProt P04350),0.015 (inactive)
10,TRPM4 (UniProt Q8TD43),-0.074 (inactive)
11,TNFAIP3 (UniProt P21580),0.052 (inactive)
12,TUBA4A (UniProt C9JQ00),-0.111 (inactive)
13,TNIK isoform 5 (UniProt Q9UKE5),0.008 (inactive)
14,TM2D3 (UniProt Q9BRN9),0.023 (inactive)
15,TMSB4X (UniProt P62328),-0.935 (active)
16,TUBB6 (UniProt K7ES63),-0.115 (inactive)
17,TCF20 (UniProt Q9UGU0),0.022 (inactive)

# Compound: CC1=C(SC2=C1C(=N[C@H](C3=NN=C(N32)C)CC(=O)N)C4=CC=C(C=C4)Cl)C
# Experiment: as above
# Outline: as §1
row,Target,log2 fold change
1,TENM4 (UniProt Q6N022),0.174 (inactive)
2,TMEM161B (UniProt Q8NDZ6),-0.052 (inactive)
3,TMEM177 (UniProt Q53S58),-0.009 (inactive)
4,TASP1 (UniProt Q9H6P5),0.205 (inactive)
5,TLE3 isoform 5 (UniProt Q04726),-0.454 (active)
6,TFPT (UniProt P0C1Z6),-0.078 (inactive)
7,TMEM167B (UniProt Q9NRX6),-0.032 (inactive)
8,TPD52L2 isoform 3 (UniProt O43399),0.135 (inactive)
9,TUBB4A (UniProt P04350),-0.03 (inactive)
10,TRPM4 (UniProt Q8TD43),0.114 (inactive)
11,TNFAIP3 (UniProt P21580),0.05 (inactive)
12,TUBA4A (UniProt C9JQ00),-0.225 (inactive)
13,TNIK isoform 5 (UniProt Q9UKE5),-0.009 (inactive)
14,TM2D3 (UniProt Q9BRN9),-0.003 (inactive)
15,TMSB4X (UniProt P62328),0.434 (inactive)
16,TUBB6 (UniProt K7ES63),0.02 (inactive)
17,TCF20 (UniProt Q9UGU0),-0.063 (inactive)
